Test results published in PubChem BioAssay (Tox21).
Unmarked numbers belong to inactive results. Records with an inconclusive call do not appear. Where a call stands in place of a potency, no number is given. The source made the active and inactive calls. Unless noted, calls come from the whole dose curve; as a rule, active = well fitted curve in the direction sought with a large enough effect in the repeat runs; inconclusive = weak or mixed curves; inactive = no such curve, though single readings can be large; an effect the other way counts as inactive or inconclusive.

How the values were obtained:
[1] = molecular target: Progesterone receptor (Homo sapiens) (UniProt P06401); assay: qHTS assay to identify small molecule agonists of the progesterone receptor (PR) signaling pathway (AID 1346784; calls by dose curve; note: nearly all actives have a fitted effect of over 30% in size)
How it was run: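 PR-UAS-bla HEK 293T cells carrying a UAS-driven beta-lactamase reporter were seeded in medium with 2% charcoal-stripped FBS, preincubated 6 hr at 37C, then exposed to compounds in DMSO for 16 hr; agonism was read by LiveBLAzer B/G FRET fluorescence.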

[2] = molecular target: Progesterone receptor (Homo sapiens) (UniProt P06401); assay: qHTS assay to identify small molecule antagonists of the progesterone receptor (PR) signaling pathway (AID 1346795; active = well fitted inhibition curve with a large enough effect in the signal ratio in the repeat runs, not every such curve was filed as active; the % refers to the signal ratio)
How it was run: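 PR-UAS-bla HEK293T cells carrying a UAS-driven beta-lactamase reporter were plated in medium with 2% charcoal-stripped FBS and rested 6 hr at 37C. Compounds were added with 1 nM R5020 (final) for 16 hr, then FRET substrate loaded 2 hr at room temperature.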

[3] = qHTS assay to identify small molecule antagonists of the progesterone receptor (PR) signaling pathway - cell viability counter screen (AID 1346798); note: series mostly up to about 92 µM; nearly all actives have a fitted effect of over 50% in size
How it was run: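 PR-UAS-bla HEK293T cells in medium with 2% charcoal-stripped FBS were treated with compounds plus R5020 for 16 hr at 37C. Cell viability was then read by CellTiter-Glo luminescence after 30 min at room temperature in the same wells.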

[4] = qHTS assay to identify small molecule antagonists of the TGF-beta/Smad signaling pathway - cell viability counter screen (AID 1346824); note: nearly all actives have a fitted effect of over 50% in size
How it was run: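 SBE-bla HEK 293T cells were plated overnight at 37 C, then given compounds in DMSO plus TGF-beta1 (added as 0.25 ng/mL solution) for 5 hr. After the bla read, CellTiter-Glo was added to the same wells and luminescence read after 30 min at room temperature.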

[5] = qHTS assay to identify small molecule agonists of the TGF-beta/Smad signaling pathway - cell viability counter screen (AID 1346829); note: top concentration of the series differs between compounds; nearly all actives have a fitted effect of over 45% in size
How it was run: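 Luminescence from CellTiter-Glo, read after a 30 min room-temperature incubation, gives cell viability of SBE-bla HEK 293T cells treated 5 hr with compounds at 37 C.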

[6] = qHTS assay to identify small molecule agonists of the TGF-beta/Smad signaling pathway (AID 1346859; active = well fitted activation curve with a large enough effect in the signal ratio in the repeat runs, not every such curve was filed as active; the % refers to the signal ratio; note: series mostly up to about 77 µM)
How it was run: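 HEK 293T cells stably carrying a beta-lactamase reporter driven by the Smad binding element were seeded overnight, exposed to DMSO-dissolved compounds for 5 hr at 37 C, 5% CO2, then loaded with FRET substrate for 2 hr at room temperature.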

[7] = molecular target: Thyrotropin-releasing hormone receptor (Homo sapiens) (UniProt P34981); assay: qHTS assay to identify small molecule antagonists of the thyrotropin-releasing hormone receptor (TRHR) signaling pathway (AID 1346877; active = well fitted inhibition curve with a large enough effect in the repeat runs, not every such curve was filed as active; note: series mostly up to about 51 µM)
How it was run: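 HEK293/TRHR cells, 18 h, 37 °C; Ca2+ dye 2 h; cpd 5 min RT; TRH 1 nM final; fluorescence read 3 min, 1 s intervals; 15 concs, triplicate.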

[8] = molecular target: Thyrotropin-releasing hormone receptor (Homo sapiens) (UniProt P34981); assay: qHTS assay to identify small molecule agonists of the thyrotropin-releasing hormone receptor (TRHR) signaling pathway (AID 1346891; calls by dose curve; note: series mostly up to about 58 µM)
How it was run: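 TRHR-expressing HEK293 cells were plated 18 h at 37 °C/5% CO2, loaded with calcium dye 2 h at 37 °C, then given compound in DMSO; fluorescence was read kinetically for 3 min at 1 s intervals.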

[9] = Human pregnane X receptor (PXR) small molecule agonists, qHTS cell viability counter screen (AID 1346977); note: nearly all actives have a fitted effect of over 50% in size
How it was run: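 PXR-Luc HepG2 cells in medium with 5% charcoal-stripped FBS were pre-incubated 5hr, then exposed to compounds for 24hr at 37C. Viability was read in the same wells by CellTiter-Fluor fluorescence, reagent added after 23hr with a 1hr incubation.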

[10] = Caspase-3/7 induction in HepG2 cells by small molecules, qHTS assay (AID 1346978); note: nearly all actives have a fitted effect of over 15% in size
How it was run: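 Wild-type HepG2 cells (2,000/well) were settled 5 h at 37 C, 5% CO2, then exposed to compounds in DMSO for 17 h. Caspase-3/7 activity was read by luminescence 30 min after adding Caspase-Glo 3/7 reagent at room temperature.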

[11] = Caspase-3/7 induction in CHO-K1 cells by small molecules, qHTS cell viability counter screen (AID 1346979); note: nearly all actives have a fitted effect of over 35% in size
How it was run: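 Wild-type CHO-K1 cells were seeded at 1,500 per well, rested 5hr at 37 C, then exposed to compounds in DMSO. After 16hr, CellTiter-Fluor reagent was added and fluorescence read 1hr later as the viability measure.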

[12] = Caspase-3/7 induction in CHO-K1 cells by small molecules, qHTS assay (AID 1346980); note: nearly all actives have a fitted effect of over 15% in size
How it was run: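 Wild-type cells were seeded at 1,500 per well and settled 5 hr at 37 C, 5% CO2, then exposed to DMSO-dissolved compounds for 17 hr. Caspase-Glo 3/7 reagent was added, and luminescence was read after 30min at room temperature.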

[13] = Caspase-3/7 induction in HepG2 cells by small molecules, qHTS cell viability counter screen (AID 1346981); note: series mostly up to about 92 µM; nearly all actives have a fitted effect of over 30% in size
How it was run: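 Fluorescence read-out of live-cell protease activity (CellTiter-Fluor) after 1 hr with reagent. This was measured in the same wells as the caspase-3/7 luminescence, on HepG2 cells exposed to DMSO-dissolved compounds for 16 hr at 37 C.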

[14] = molecular target: Nuclear receptor subfamily 1 group I member 2 (Homo sapiens) (UniProt O75469); assay: Human pregnane X receptor (PXR) small molecule agonists, qHTS assay (AID 1346982); note: nearly all actives have a fitted effect of over 35% in size; note: potency is the fitted concentration of half-maximal effect
How it was run: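 HepG2 PXR-Luc reporter line, 5% charcoal-stripped FBS; 5 hr pre-incubation, compound (DMSO) 24 hr at 37 C/5% CO2; ONE-Glo 30 min RT; luminescence read-out.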

[15] = molecular target: Nuclear receptor subfamily 1 group I member 2 (Homo sapiens) (UniProt O75469); assay: CYP3A4 induction through human pregnane X receptor (PXR) by small molecules, qHTS assay (AID 1346984); note: nearly all actives have a fitted effect of over 40% in size
How it was run: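 HepG2-derived DPX-2 line carrying PXR plus a CYP3A4-promoter luciferase reporter; cells plated 5 hr, compound-exposed 24 hr at 37C. CYP3A4 activity probed with 3uM (final) Luciferin-IPA for 3hr, then luciferase read after One-Glo.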

[16] = molecular target: Nuclear receptor subfamily 1 group I member 2 (Homo sapiens) (UniProt O75469); assay: Human pregnane X receptor (PXR) activation by small molecules, qHTS assay (AID 1346985); note: nearly all actives have a fitted effect of over 40% in size
How it was run: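 DPX-2 cells (HepG2 co-transfected with a PXR response element and a CYP3A4-promoter luciferase construct) were seeded at 2,000 per well, rested 5 hr at 37C, then exposed to DMSO-dissolved compounds for 24 hr. Activation was read as luciferase luminescence.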

[17] = molecular target: Cytochrome P450 2D6 (Homo sapiens) (UniProt P10635); assay: Cytochrome P450 Family 2 Subfamily D Member 6 (CYP2D6) small molecule antagonists: luciferase reporter qHTS assay (AID 1671196); note: nearly all actives have a fitted effect of over 50% in size; note: potency is the fitted concentration of half-maximal effect
How it was run: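 Luminogenic proluciferin substrate, CYP2D6 enzyme; 10 min RT preincubation with compound, NADPH regeneration system added, 1 h RT. Stop/detection reagent, 20 min RT, luminescence read (RLU). Signal proportional to CYP activity.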

[18] = molecular target: Cytochrome P450 2C19 (Homo sapiens) (UniProt P33261); assay: Cytochrome P450 Family 2 Subfamily C Member 19 (CYP2C19) small molecule antagonists: luciferase reporter qHTS assay (AID 1671197); note: nearly all actives have a fitted effect of over 65% in size; note: potency is the fitted concentration of half-maximal effect
How it was run: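 CYP2C19 P450-Glo, 1536-well qHTS. Cpd + enzyme/proluciferin substrate 10 min RT; + NADPH regen, 37C 1 h; stop with luciferin detection reagent, 20 min RT, luminescence (RLU). Pos ctrl ketoconazole.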

[19] = qHTS assay to identify small molecule agonists of the progesterone receptor (PR) signaling pathway - cell viability counter screen (AID 1346799; calls by dose curve; note: nearly all actives have a fitted effect of over 45% in size)
How it was run: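 PR-UAS-bla HEK293T cells, 3,000 per well in medium with 2% charcoal-stripped FBS, were preincubated 6 hr at 37C, then exposed to compounds for 16 hr; viability was read as CellTiter-Glo luminescence after 30 min at room temperature.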

Chain of Thyrotropin-releasing hormone receptor (Homo sapiens) (P34981 whole entry, looked up): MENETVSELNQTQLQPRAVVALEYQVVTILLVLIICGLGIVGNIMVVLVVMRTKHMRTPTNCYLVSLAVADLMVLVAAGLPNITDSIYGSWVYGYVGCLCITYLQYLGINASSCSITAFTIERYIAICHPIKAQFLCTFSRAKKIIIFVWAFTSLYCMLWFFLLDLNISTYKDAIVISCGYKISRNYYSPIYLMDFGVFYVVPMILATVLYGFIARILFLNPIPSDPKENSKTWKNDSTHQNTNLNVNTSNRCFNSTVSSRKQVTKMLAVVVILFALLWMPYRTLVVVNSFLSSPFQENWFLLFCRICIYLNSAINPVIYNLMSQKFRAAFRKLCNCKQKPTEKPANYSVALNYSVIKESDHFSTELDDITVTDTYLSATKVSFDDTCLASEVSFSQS
Chain of Nuclear receptor subfamily 1 group I member 2 (Homo sapiens) (O75469 whole entry, looked up): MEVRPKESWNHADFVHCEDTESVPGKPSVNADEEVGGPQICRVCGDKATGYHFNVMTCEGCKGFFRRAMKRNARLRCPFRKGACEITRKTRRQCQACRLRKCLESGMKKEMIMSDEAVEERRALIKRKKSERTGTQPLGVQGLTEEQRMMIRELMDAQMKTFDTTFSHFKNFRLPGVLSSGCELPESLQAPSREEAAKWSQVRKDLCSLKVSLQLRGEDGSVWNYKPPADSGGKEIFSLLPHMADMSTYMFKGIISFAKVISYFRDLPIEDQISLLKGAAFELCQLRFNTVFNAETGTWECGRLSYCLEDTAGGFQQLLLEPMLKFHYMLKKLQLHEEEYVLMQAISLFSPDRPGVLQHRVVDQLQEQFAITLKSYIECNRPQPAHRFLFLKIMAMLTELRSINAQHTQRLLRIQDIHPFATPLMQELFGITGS
Chain of Progesterone receptor (Homo sapiens) (P06401 whole entry, looked up): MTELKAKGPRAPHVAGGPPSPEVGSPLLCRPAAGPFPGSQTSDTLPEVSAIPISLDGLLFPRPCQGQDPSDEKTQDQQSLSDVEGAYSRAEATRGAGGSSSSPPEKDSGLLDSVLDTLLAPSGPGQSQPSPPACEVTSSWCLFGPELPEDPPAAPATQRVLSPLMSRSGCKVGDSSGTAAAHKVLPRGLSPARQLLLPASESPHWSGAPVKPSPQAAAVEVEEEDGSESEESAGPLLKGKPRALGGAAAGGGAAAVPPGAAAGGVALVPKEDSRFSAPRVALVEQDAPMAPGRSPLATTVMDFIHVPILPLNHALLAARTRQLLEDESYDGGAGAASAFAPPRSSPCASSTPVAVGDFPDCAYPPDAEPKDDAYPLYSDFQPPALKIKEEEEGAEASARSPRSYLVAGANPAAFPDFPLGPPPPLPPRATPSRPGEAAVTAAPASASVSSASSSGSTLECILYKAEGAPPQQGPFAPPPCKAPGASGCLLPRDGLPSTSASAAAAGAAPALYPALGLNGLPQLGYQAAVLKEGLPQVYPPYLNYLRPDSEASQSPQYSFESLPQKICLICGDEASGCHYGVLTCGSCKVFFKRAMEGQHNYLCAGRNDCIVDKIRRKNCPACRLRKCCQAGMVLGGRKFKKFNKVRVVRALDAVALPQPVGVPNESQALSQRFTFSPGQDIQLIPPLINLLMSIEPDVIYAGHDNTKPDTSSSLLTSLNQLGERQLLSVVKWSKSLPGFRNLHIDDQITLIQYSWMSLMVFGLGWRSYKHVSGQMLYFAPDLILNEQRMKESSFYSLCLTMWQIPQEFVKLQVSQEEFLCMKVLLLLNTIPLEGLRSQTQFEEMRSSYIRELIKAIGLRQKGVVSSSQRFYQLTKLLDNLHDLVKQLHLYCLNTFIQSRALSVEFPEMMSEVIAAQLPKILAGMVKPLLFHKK
Chain of Cytochrome P450 2C19 (Homo sapiens) (P33261 whole entry, looked up): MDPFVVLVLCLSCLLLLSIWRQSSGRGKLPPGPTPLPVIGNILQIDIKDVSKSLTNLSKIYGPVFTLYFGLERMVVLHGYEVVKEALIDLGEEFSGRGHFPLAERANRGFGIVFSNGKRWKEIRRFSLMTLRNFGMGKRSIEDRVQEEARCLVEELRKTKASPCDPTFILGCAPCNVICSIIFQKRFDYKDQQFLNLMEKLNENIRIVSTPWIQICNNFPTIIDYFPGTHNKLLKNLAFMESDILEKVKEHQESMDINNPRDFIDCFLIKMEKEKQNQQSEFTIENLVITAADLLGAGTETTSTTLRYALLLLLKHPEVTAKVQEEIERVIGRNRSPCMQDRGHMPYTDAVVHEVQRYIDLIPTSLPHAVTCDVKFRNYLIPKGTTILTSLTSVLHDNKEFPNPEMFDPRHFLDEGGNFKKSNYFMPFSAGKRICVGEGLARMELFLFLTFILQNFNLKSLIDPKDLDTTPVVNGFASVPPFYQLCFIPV
Chain of Cytochrome P450 2D6 (Homo sapiens) (P10635 whole entry, looked up): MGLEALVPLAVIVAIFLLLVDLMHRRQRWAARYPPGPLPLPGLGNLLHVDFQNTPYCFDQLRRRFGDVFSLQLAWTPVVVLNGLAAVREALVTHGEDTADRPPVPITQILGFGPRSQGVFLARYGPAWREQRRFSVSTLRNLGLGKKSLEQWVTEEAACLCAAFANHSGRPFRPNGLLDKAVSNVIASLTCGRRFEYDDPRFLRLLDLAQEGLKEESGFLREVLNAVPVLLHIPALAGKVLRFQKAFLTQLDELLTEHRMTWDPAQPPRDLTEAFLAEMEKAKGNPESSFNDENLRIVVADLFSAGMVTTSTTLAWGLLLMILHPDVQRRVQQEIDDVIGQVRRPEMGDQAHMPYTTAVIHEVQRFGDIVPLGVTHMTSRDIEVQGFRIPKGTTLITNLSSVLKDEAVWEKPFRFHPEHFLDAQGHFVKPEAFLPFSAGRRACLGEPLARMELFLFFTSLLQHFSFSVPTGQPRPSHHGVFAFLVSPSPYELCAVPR

SMILES | Potency [1] | Potency [2] | Potency [3] | Potency [4] | Potency [5] | Potency [6] | Potency [7] | outcome [8] | Potency [9] | Potency [10] | Potency [11] | Potency [12] | Potency [13] | Potency [14] | Potency [15] | Potency [16] | Potency [17] | Potency [18] | Potency [19]
CCCCC(CC)CN1CN(CC(CC)CCCC)CC(C)(N)C1 (stereo unspecified) | inactive | inactive | inactive | inactive | inactive | inactive | inactive | inactive | inactive | inactive | inactive | inactive | inactive | 21.1 µM (active) | inactive | inactive | 0.309 µM (active) | inactive | 
c1cnccn1 | inactive | inactive | inactive | inactive |  | inactive | inactive | inactive | inactive | inactive |  | inactive |  | inactive |  |  | inactive | inactive | inactive
ClCCl | inactive | inactive | inactive |  | inactive | inactive | inactive | inactive | inactive |  | inactive | inactive | inactive | inactive |  |  | inactive |  | inactive
CCCCCCCC/C=C\CCCCCCCCN | inactive | inactive | inactive |  |  | inactive | inactive | inactive | inactive | inactive |  | inactive | inactive | inactive | inactive | inactive | 1.55 µM (active) |  | inactive
CCN1C(=O)c2ccccc2C1Nc1ccc(OCCN2CCCCC2)cc1 (stereo unspecified) | inactive | inactive | inactive | inactive | inactive | inactive | inactive | inactive |  | inactive | inactive | inactive |  | 1.68 µM (active) |  |  |  |  | 
CCC(=O)C(=O)CC | inactive | inactive | inactive |  | inactive | inactive | inactive | inactive | inactive |  | inactive | inactive | inactive | 18 µM (active) |  |  | inactive | 41.6 µM (active) | inactive
Cc1cccc(C(=O)O)c1O | inactive | inactive | inactive | inactive | inactive | inactive | inactive | inactive | inactive | inactive | inactive | inactive | inactive | inactive | inactive | inactive | inactive | inactive | 
O=[N+]([O-])c1cccc(C(F)(F)F)c1 | inactive | inactive | inactive |  | inactive | inactive | inactive | inactive | inactive |  | inactive | inactive | inactive | inactive |  |  | inactive | inactive | inactive
